Measured values published in PubChem BioAssay (NCATS).
Records with an inconclusive call do not appear. A call without a number means that no potency is given here. Active and inactive are the calls of the source. The call rests on the fitted dose curve; in most records, active means well fitted inhibition curve with a large enough effect; inconclusive means small, poorly fitted or top-dose-only effect; inactive means flat fitted curve, though single readings scatter.

System: CP215
Test: qHTS profiling for inhibitors of Plasmodium falciparum proliferation (AID 504749); further: nearly all actives have a fitted effect of over 60% in size
Settings: P. falciparum in erythrocytes, SYBR Green DNA, 72 h; series mostly up to 28.7 µM
In short: (§1)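 Infected RBCs, 0.3% parasitemia/2.5% Hct final; cpd 72 h, 37 C, 5% CO2; lysis buffer with saponin/triton/SYBR Green I, o/n RT dark; FI 485/535; norm. to artemisinin (0.29 uM) and DMSO.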
Potency means the concentration at half of the fitted maximal effect.

Question: Which Potency does the source give for CC(C)[C@@H](N)C(=O)O here?
Answer: inactive

Question: O=C(O)COc1ccc(CCNS(=O)(=O)c2ccccc2)s1 was tested. Which Potency did it give?
Answer: inactive

Question: For CC(=O)Nc1ccc(OC(=O)c2ccccc2O)cc1, which Potency is on record?
Answer: inactive

Question: For CC(C)O, which Potency is on record?
Answer: inactive

Question: Which Potency does the source give for C=CC[C@@H]1/C=C(\C)C[C@H](C)C[C@H](OC)[C@H]2O[C@@](O)(C(=O)C(=O)N3CCCC[C@H]3C(=O)O[C@H](/C(C)=C/[C@@H]3CC[C@@H](O)[C@H](OC)C3)[C@H](C)[C@@H](O)CC1=O)[C@H](C)C[C@@H]2OC here?
Answer: 3790 nM (active)

Question: How did the Potency turn out when Cc1cc(=O)c(C(=O)N[C@@H](C(=O)N[C@@H]2C(=O)N3C(C(=O)O)=C(CSc4nnnn4C)CS[C@H]23)c2ccc(O)cc2)c[nH]1 was run?
Answer: inactive

System: CP217
Test: as above
Settings: P. falciparum in erythrocytes, SYBR Green DNA, 72 h; series mostly up to 28.7 µM
In short: as §1

Question: For CC/C=C\C/C=C\C/C=C\C/C=C\C/C=C\C/C=C\CCC(=O)O, which Potency is on record?
Answer: inactive

Question: With O=C(O)/C=C/c1ccccc1 as the compound, how does the Potency read?
Answer: inactive

Question: CC(=O)Oc1cccc(C(=O)O)c1OC(C)=O was tested. Which Potency did it give?
Answer: inactive

Question: How did the Potency turn out when CC(CNC(=O)c1cccnc1)NC(=O)c1cccnc1 (centres undefined) was run?
Answer: inactive

Question: How did the Potency turn out when CN=C1C=CC(=C(c2ccc(N(C)C)cc2)c2ccc(N(C)C)cc2)C=C1 was run?
Answer: 316 nM (active)

Question: How did the Potency turn out when CC/C(=C(/CC)c1ccc(OP(=O)(O)O)cc1)c1ccc(OP(=O)(O)O)cc1 was run?
Answer: inactive

Question: Which Potency does the source give for ClC(Cl)Cl here?
Answer: inactive

Question: For CCCCCCCCCCCCCCCCCC[N+](C)(C)CCC[Si](OC)(OC)OC, which Potency is on record?
Answer: inactive

Question: Which Potency does the source give for Oc1cc(O)cc(O)c1 here?
Answer: inactive

Question: How did the Potency turn out when CC(=O)Nc1c(I)c(C(=O)O)c(I)c(N(C)C(C)=O)c1I was run?
Answer: inactive

Question: How did the Potency turn out when CC(C)CCC[C@@H](C)[C@H]1CC[C@H]2[C@@H]3CC=C4C[C@@H](O)CC[C@]4(C)[C@H]3CC[C@]12C was run?
Answer: inactive

Question: Which Potency does the source give for CCCCCCCCCCCCOCCCN here?
Answer: inactive

Question: With CC(C)(C)c1ccc2c(S(=O)(=O)O)c(C(C)(C)C)ccc2c1 as the compound, how does the Potency read?
Answer: inactive

Question: For CCSc1ccc2c(c1)N(CCCN1CCN(C)CC1)c1ccccc1S2, which Potency is on record?
Answer: inactive

Question: With c1ccc(-n2cnnn2)cc1 as the compound, how does the Potency read?
Answer: inactive

Question: CN1CCC(OC(=O)C(Oc2ccc(Cl)cc2)Oc2ccc(Cl)cc2)CC1 was tested. Which Potency did it give?
Answer: inactive

Question: CC(C)Cc1ccc([C@@H](C)C(=O)NS(C)(=O)=O)cc1 was tested. Which Potency did it give?
Answer: inactive

Question: CCCc1ccc(C(=O)O)cc1 was tested. Which Potency did it give?
Answer: inactive

Question: Which Potency does the source give for CNC(=O)c1c(I)c(C(=O)NCC(=O)Nc2c(I)c(C(=O)O)c(I)c(C(=O)NCCO)c2I)c(I)c(N(C)C(C)=O)c1I here?
Answer: inactive

Question: For CC1CC(O)CC(C)(C)C1 (centres undefined), which Potency is on record?
Answer: inactive

Question: For C=Cc1ccc(S(=O)(=O)O)cc1, which Potency is on record?
Answer: inactive

Question: How did the Potency turn out when OCC1(CO)COC(C(Cl)(Cl)Cl)OC1 was run?
Answer: inactive

Question: CC(C)(C)CC(C)(C)c1cc(Cc2cc(C(C)(C)CC(C)(C)C)cc(-n3nc4ccccc4n3)c2O)c(O)c(-n2nc3ccccc3n2)c1 was tested. Which Potency did it give?
Answer: inactive

Question: How did the Potency turn out when O=C(O)c1ccc(OCCn2ccnc2)cc1 was run?
Answer: inactive

Question: With CC(C)c1ncc([N+](=O)[O-])n1C as the compound, how does the Potency read?
Answer: inactive

Question: Which Potency does the source give for CN1c2c(nc(N)[nH]c2=O)NCC1CNc1ccc(C(=O)NC(CCC(=O)O)C(=O)O)cc1 (centres undefined) here?
Answer: inactive

Question: N=C(N)n1cccn1 was tested. Which Potency did it give?
Answer: inactive

Question: With N[C@H](CC(=O)O)C(=O)O as the compound, how does the Potency read?
Answer: inactive

Question: For NCC(O)CC(=O)O (centres undefined), which Potency is on record?
Answer: inactive

Question: Which Potency does the source give for CCN(CC)C(=O)c1cccnc1 here?
Answer: inactive

Question: With CCOC(C)OCC as the compound, how does the Potency read?
Answer: inactive

Question: With FCOC(C(F)(F)F)C(F)(F)F as the compound, how does the Potency read?
Answer: inactive

Question: Which Potency does the source give for CN[C@@H]1[C@H](O[C@H]2[C@H](O[C@H]3[C@H](O)[C@@H](O)[C@H](N=C(N)N)[C@@H](O)[C@@H]3N=C(N)N)O[C@@H](C)[C@]2(O)C=O)O[C@@H](CO)[C@H](O)[C@H]1O here?
Answer: inactive

Question: CC(C)[C@@H](N)C(=O)O was tested. Which Potency did it give?
Answer: inactive

Question: With O=C(O)COc1ccc(CCNS(=O)(=O)c2ccccc2)s1 as the compound, how does the Potency read?
Answer: inactive

Question: How did the Potency turn out when CC(=O)Nc1ccc(OC(=O)c2ccccc2O)cc1 was run?
Answer: inactive

Question: How did the Potency turn out when CC(C)O was run?
Answer: inactive

Question: C=CC[C@@H]1/C=C(\C)C[C@H](C)C[C@H](OC)[C@H]2O[C@@](O)(C(=O)C(=O)N3CCCC[C@H]3C(=O)O[C@H](/C(C)=C/[C@@H]3CC[C@@H](O)[C@H](OC)C3)[C@H](C)[C@@H](O)CC1=O)[C@H](C)C[C@@H]2OC was tested. Which Potency did it give?
Answer: 3160 nM (active)

Question: With Cc1cc(=O)c(C(=O)N[C@@H](C(=O)N[C@@H]2C(=O)N3C(C(=O)O)=C(CSc4nnnn4C)CS[C@H]23)c2ccc(O)cc2)c[nH]1 as the compound, how does the Potency read?
Answer: inactive

System: CP237
Test: as above
Settings: P. falciparum in erythrocytes, SYBR Green DNA, 72 h; series mostly up to 28.7 µM
In short: as §1

Question: For CC/C=C\C/C=C\C/C=C\C/C=C\C/C=C\C/C=C\CCC(=O)O, which Potency is on record?
Answer: inactive

Question: For O=C(O)/C=C/c1ccccc1, which Potency is on record?
Answer: inactive

Question: How did the Potency turn out when CC(=O)Oc1cccc(C(=O)O)c1OC(C)=O was run?
Answer: inactive

Question: CC(CNC(=O)c1cccnc1)NC(=O)c1cccnc1 (centres undefined) was tested. Which Potency did it give?
Answer: inactive

Question: Which Potency does the source give for CN=C1C=CC(=C(c2ccc(N(C)C)cc2)c2ccc(N(C)C)cc2)C=C1 here?
Answer: 398 nM (active)

Question: For CC/C(=C(/CC)c1ccc(OP(=O)(O)O)cc1)c1ccc(OP(=O)(O)O)cc1, which Potency is on record?
Answer: inactive

Question: For ClC(Cl)Cl, which Potency is on record?
Answer: inactive

Question: How did the Potency turn out when CCCCCCCCCCCCCCCCCC[N+](C)(C)CCC[Si](OC)(OC)OC was run?
Answer: inactive

Question: For Oc1cc(O)cc(O)c1, which Potency is on record?
Answer: inactive

Question: CC(=O)Nc1c(I)c(C(=O)O)c(I)c(N(C)C(C)=O)c1I was tested. Which Potency did it give?
Answer: inactive

Question: Which Potency does the source give for CC(C)CCC[C@@H](C)[C@H]1CC[C@H]2[C@@H]3CC=C4C[C@@H](O)CC[C@]4(C)[C@H]3CC[C@]12C here?
Answer: inactive

Question: For CCCCCCCCCCCCOCCCN, which Potency is on record?
Answer: inactive

Question: For CC(C)(C)c1ccc2c(S(=O)(=O)O)c(C(C)(C)C)ccc2c1, which Potency is on record?
Answer: inactive

Question: With CCSc1ccc2c(c1)N(CCCN1CCN(C)CC1)c1ccccc1S2 as the compound, how does the Potency read?
Answer: inactive

Question: Which Potency does the source give for c1ccc(-n2cnnn2)cc1 here?
Answer: inactive

Question: CN1CCC(OC(=O)C(Oc2ccc(Cl)cc2)Oc2ccc(Cl)cc2)CC1 was tested. Which Potency did it give?
Answer: inactive

Question: Which Potency does the source give for CC(C)Cc1ccc([C@@H](C)C(=O)NS(C)(=O)=O)cc1 here?
Answer: inactive

Question: How did the Potency turn out when CCCc1ccc(C(=O)O)cc1 was run?
Answer: inactive

Question: CNC(=O)c1c(I)c(C(=O)NCC(=O)Nc2c(I)c(C(=O)O)c(I)c(C(=O)NCCO)c2I)c(I)c(N(C)C(C)=O)c1I was tested. Which Potency did it give?
Answer: inactive

Question: For CC1CC(O)CC(C)(C)C1 (centres undefined), which Potency is on record?
Answer: inactive

Question: How did the Potency turn out when C=Cc1ccc(S(=O)(=O)O)cc1 was run?
Answer: inactive

Question: For OCC1(CO)COC(C(Cl)(Cl)Cl)OC1, which Potency is on record?
Answer: inactive

Question: How did the Potency turn out when CC(C)(C)CC(C)(C)c1cc(Cc2cc(C(C)(C)CC(C)(C)C)cc(-n3nc4ccccc4n3)c2O)c(O)c(-n2nc3ccccc3n2)c1 was run?
Answer: inactive

Question: With O=C(O)c1ccc(OCCn2ccnc2)cc1 as the compound, how does the Potency read?
Answer: inactive

Question: For CC(C)c1ncc([N+](=O)[O-])n1C, which Potency is on record?
Answer: inactive

Question: With CN1c2c(nc(N)[nH]c2=O)NCC1CNc1ccc(C(=O)NC(CCC(=O)O)C(=O)O)cc1 (centres undefined) as the compound, how does the Potency read?
Answer: inactive

Question: How did the Potency turn out when N=C(N)n1cccn1 was run?
Answer: inactive

Question: For N[C@H](CC(=O)O)C(=O)O, which Potency is on record?
Answer: inactive

Question: For NCC(O)CC(=O)O (centres undefined), which Potency is on record?
Answer: inactive

Question: For CCN(CC)C(=O)c1cccnc1, which Potency is on record?
Answer: inactive

Question: CCOC(C)OCC was tested. Which Potency did it give?
Answer: inactive

Question: FCOC(C(F)(F)F)C(F)(F)F was tested. Which Potency did it give?
Answer: inactive

Question: CN[C@@H]1[C@H](O[C@H]2[C@H](O[C@H]3[C@H](O)[C@@H](O)[C@H](N=C(N)N)[C@@H](O)[C@@H]3N=C(N)N)O[C@@H](C)[C@]2(O)C=O)O[C@@H](CO)[C@H](O)[C@H]1O was tested. Which Potency did it give?
Answer: inactive

Question: CC(C)[C@@H](N)C(=O)O was tested. Which Potency did it give?
Answer: inactive

Question: O=C(O)COc1ccc(CCNS(=O)(=O)c2ccccc2)s1 was tested. Which Potency did it give?
Answer: inactive

Question: CC(=O)Nc1ccc(OC(=O)c2ccccc2O)cc1 was tested. Which Potency did it give?
Answer: inactive

Question: How did the Potency turn out when CC(C)O was run?
Answer: inactive

Question: With C=CC[C@@H]1/C=C(\C)C[C@H](C)C[C@H](OC)[C@H]2O[C@@](O)(C(=O)C(=O)N3CCCC[C@H]3C(=O)O[C@H](/C(C)=C/[C@@H]3CC[C@@H](O)[C@H](OC)C3)[C@H](C)[C@@H](O)CC1=O)[C@H](C)C[C@@H]2OC as the compound, how does the Potency read?
Answer: 708 nM (active)

Question: For Cc1cc(=O)c(C(=O)N[C@@H](C(=O)N[C@@H]2C(=O)N3C(C(=O)O)=C(CSc4nnnn4C)CS[C@H]23)c2ccc(O)cc2)c[nH]1, which Potency is on record?
Answer: inactive
